Source: PubChem
The entries come from a sample that favours hits as a whole.
PI5P4Ka inh = PI5P4K alpha (human) kinase inhibition; P48426; PI5P4Kalpha enzyme, ADP-Glo luminescence, 60 min; stronger effect = lower value; max response, %; 330,000 tested, 1.2% active; AID 652105; active = max response of -50% or lower; inconclusive = between -30% and -50%; inactive = -30% or higher; note: value at the top dose of about 77 µM
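ADP-Glo luminescence end-point read after a 60 min room-temperature kinase reaction of PI5P4Kalpha plus substrate, initiated with ATP at 5 microM final. Buffer: 0.038 M HEPES pH 7.4, EGTA, 0.1% CHAPS, 5% DMSO.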
PI4K2A inh = inhibitors of human PI4K2A; Q9BTU6; purified PI4K2A, ADP-Glo luminescence, 1 h; stronger effect = lower value; activity change, negative = inhibition, % at 76.9 µM; 420,000 tested, 0.13% active; AID 1346378; in the data active = activity change below about -50%; inconclusive = mostly about -30% to -49%;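 note: -100% = wells without enzyme as full effect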
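PI4K2A activity was measured by ADP-Glo luminescence: enzyme (4 ug/mL stock) and phosphatidylinositol (1.2 mM stock) in Tris pH 7.5/MgCl2/EGTA/Triton X-100 buffer were reacted with ATP (300 microM stock) for one hour at ambient temperature.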
Pin1 inhibitor = human Pin1 inhibition | Q13526 | Pin1 FP peptide displacement, HiFluor488, 10 min | Potency, µM (doses to about 115 µM), for inactives: at the top dose activity, negative = inhibition, most hits filed as inhibitors | 390,000 tested, 0.009% active | AID 504891; active = well fitted inhibition curve with a large enough effect in the polarisation, with a control signal flat, not every such curve was filed as active; inconclusive = small, poorly fitted or top-dose-only effect, or effect the other way, or a change in a side signal; inactive = no such curve, though single readings can be large or run the other way; the % refers to the polarisation; note: potency is the fitted concentration of half-maximal effect
Target sequence (Q13526 whole entry, looked up): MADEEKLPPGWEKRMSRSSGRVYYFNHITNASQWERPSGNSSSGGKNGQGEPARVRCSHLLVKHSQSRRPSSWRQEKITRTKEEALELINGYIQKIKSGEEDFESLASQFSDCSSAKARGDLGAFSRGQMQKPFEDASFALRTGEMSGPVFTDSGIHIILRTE
PGK inhibitor = blocks T. brucei phosphoglycerate kinase; P07378; PGK/GAPDH coupled, Kinase-Glo luminescence, 60 min; Potency, µM (top dose mostly 57.5 µM), for the others: at the highest dose activity change, negative = inhibition, usual class: inhibitors; 380,000 tested, 0.043% active; AID 602233; active = well fitted inhibition curve with a large enough effect; inconclusive = small, poorly fitted or top-dose-only effect; inactive = no such curve, though single readings can be large or run the other way; note: potency is the fitted concentration of half-maximal effect; nearly all actives have a fitted effect of over 60% in size
Target sequence (P07378 whole entry, looked up): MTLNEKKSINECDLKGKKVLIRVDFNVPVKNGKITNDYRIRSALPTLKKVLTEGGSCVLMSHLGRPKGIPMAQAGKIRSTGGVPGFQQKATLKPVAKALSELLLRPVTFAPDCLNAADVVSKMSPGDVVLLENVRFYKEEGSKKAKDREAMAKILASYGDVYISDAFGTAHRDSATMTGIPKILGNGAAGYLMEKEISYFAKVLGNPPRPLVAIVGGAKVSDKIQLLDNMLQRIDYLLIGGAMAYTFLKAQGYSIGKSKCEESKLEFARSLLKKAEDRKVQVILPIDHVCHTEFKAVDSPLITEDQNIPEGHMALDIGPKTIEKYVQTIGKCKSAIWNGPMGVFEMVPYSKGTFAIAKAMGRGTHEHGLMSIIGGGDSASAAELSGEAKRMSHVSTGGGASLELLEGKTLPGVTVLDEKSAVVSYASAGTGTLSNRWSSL
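Luminescent ATP detection (Kinase-Glo Plus) follows a 60-minute room-temperature incubation, with wells lacking PGK as controls. Buffer: 100 mM TEA (pH 7.6), 5 mM MgCl2, 0.01% Tween-20. Coupling enzyme GAPDH (100 nM final) supplies unstable 1,3-BPG in-well.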
The depositor's hits bear a star; i = inactive; ? = inconclusive; . = no result shown; [ ] = remark or other dose. Unless noted, % is set by controls: 0 for no effect and ±100 for the full control effect.

SMILES | PI5P4Ka inh | PI4K2A inh | Pin1 inhibitor | PGK inhibitor
COc1ccc(C2Nc3ccccc3C(=O)N2Cc2ccco2)cc1COc1c(C)cccc1C (centres undefined) | . | . | 32% | .
COc1ccc(NC(=O)C(=O)NCC(c2cccnc2)N2CCc3ccccc3C2)cc1 (centres undefined) | . | 1 | ? | i
O=C(O)c1ccc2nc(-c3cc4cc(F)ccc4oc3=O)[nH]c2c1 | . | -5 | -1% | -6%
Nc1ccc(S(=O)(=O)Nc2nccs2)cc1N=Nc1ccccc1[N+](=O)[O-] | -103* | -7 | . | ?
O=C1c2cccc3c(O)ccc(c23)C(=O)N1Cc1ccccc1 | -63* | -2 | ? | -2%
COC(=O)C1=C2SC(C)C(=O)N2C(N)=C(C#N)C1c1ccc(OC)c(OC)c1 (centres undefined) | -58* | -9 | 2% | -2%
O=C(NN=C1CCCC1)c1cc(O)cc(O)c1 | -79* | 3 | ? | ?
O=C(O)C1OC(Oc2c(-c3ccc(O)c(O)c3)oc3cc(O)cc(O)c3c2=O)C(O)C(O)C1O (centres undefined) | ? | -4 | ? | 25µM*
O=C(N1CCOCC1)N1CCN(c2ccccc2)CC1 | -2 | -3 | 0% | -3%
Cc1nn(-c2ccccc2)c(N2CCCCC2)c1/C=N/NC(=O)c1ccncc1 | -15 | 0 | 2% | 5%
CC1=NN(c2ccc(C)c(C)c2)C(=O)/C1=C\C=C\c1ccc([N+](=O)[O-])o1 | -52* | ? | . | -13%
O=C(N/N=C/C=C/c1ccco1)c1cccnc1 | . | -4 | ? | -6%[11.5 µM]
COc1cc(-c2ccc3ncnc(NCc4nc(C)cs4)c3c2)cc(OC)c1OC | . | . | -7% | .
CN1CCC(C)(C(=O)Nc2cccc(Oc3ccccc3)c2)C1 (centres undefined) | -5 | 0 | . | .
COc1ccc(/C=C2\SC(=S)NC2=O)cc1OS(=O)(=O)c1ccc(NC(C)=O)cc1 | -88* | -5 | -2% | -3%
Cc1ccc(NC(=O)c2cc(NC(=O)/C=C\C(=O)O)ccc2N2CCCCC2)cc1 | -69* | -3 | -2% | -10%
O=Nc1c(-c2c(O)[nH]c3cc(Br)ccc23)[nH]c2ccccc12 | -75* | -17 | 11% | -6%
Cc1cccc(Cn2ncc3c4sc(C)cc4n(C)c3c2=O)c1 | . | . | 2% | .
CN(C)c1ccc(/C=N/NC(=O)c2ccccn2)cc1 | -27 | -50* | -9% | ?
CCN1CCN(c2cccc(Nc3nn4c(=O)c5ccccc5nc4s3)c2)CC1 | . | . | 8% | .
O=C1N=c2ccccc2=C1c1sc(Nc2ccc(O)cc2)nc1O | -65* | -65* | ? | -9%
N#Cc1ccc(S(=O)(=O)N2CCN(c3nc(-c4cccs4)nc4ccccc34)CC2)cc1 | . | . | 17% | .
Cc1nc2sc(-c3ccccc3)cc2c(=O)n1N | ? | -52* | 6% | 20µM*
O=C1CCc2cc(S(=O)(=O)Nc3ccccc3-c3ccccc3)ccc2N1 | . | . | 3% | .
COc1cc(NC(=O)C(OC(=O)CNC(=O)c2ccccc2)c2ccccc2)c(OC)cc1Cl (centres undefined) | . | . | 0% | .
SMILES | PI5P4Ka inh | PI4K2A inh | Pin1 inhibitor | PGK inhibitor
c1c[nH]c(C2CCN(c3ncc(-c4ccc5c(c4)OCCCO5)s3)CC2)n1 | . | . | 4% | .
O=Cc1ccc(O)cc1O | -2 | 3 | 3% | -5%
CCOC(=O)/C(C#N)=C\c1cc(OC)c(OC)cc1[N+](=O)[O-] | -70* | 5 | -11% | -2%
Cc1ccc(CNC(=O)CCS(=O)(=O)c2ccc(Br)cc2)cc1 | -1 | -4 | . | ?
CCOc1ccc(/C=C2\SC(=S)N(C)C2=O)cc1OC | 0 | -12 | ? | i
O=C(O)c1cccc(-n2cccc2/C=C\[N+](=O)[O-])c1 | -23 | -5 | . | -28%
Cc1cccc2sc(N(Cc3cccnc3)C(=O)CCOc3ccccc3)nc12 | . | -59* | 18% | -2%
CCc1ccccc1NC(=O)CSc1nc2[nH]c(=O)cc(O)c2s1 | ? | -1 | -1% | 0%
C=CC(=O)Nc1cccc(N(C)c2ccnc(Nc3ccc(N4CCN(C)CC4)cc3)n2)c1 | -65* | -4 | ? | 11%
CNC(=O)COC(=O)c1c2c(nc3ccccc13)CCC2 | ? | -6 | ? | -3%
Cc1nn(-c2ccc3ccccc3c2)c(=O)c2ccccc12 | 3 | -3 | 1% | 1%
Cc1ccc(-n2cccc2/C=C2/C(=N)N3C(=NC2=O)SN=C3S(C)(=O)=O)cc1 | -67* | -4 | -1% | -12%
O=C1N=c2ccccc2=C1c1sc(NS(=O)(=O)c2ccccc2)nc1O | -61* | 0 | 2% | -1%
O=C1NC(=S)S/C1=C\c1coc2ccccc2c1=O | -73* | -5 | 31% | .
C=C(C)C(=O)Nc1cccc(C2=NOC3(C2)C[C@H](C(N)=O)N(C(=O)CC)C3)c1 (some centres undefined) | -17 | -14 | -15% | 5.6µM*
COc1ccc(-c2cc(C(F)(F)F)c3c(n2)sc2c(O)cc(=O)[nH]c23)c(OC)c1 | ? | -56* | ? | -2%
COc1ccc(C2C(C#N)=C(N)SC(N)=C2C#N)cc1OC | -60* | -4 | ? | 8%
C/C(=N/NC(=O)CNC(=O)c1ccccc1F)c1ccc2c(c1)CCCC2 | -67* | -2 | 1% | 4%
Cc1cc(/C=C2\SC(=S)NC2=O)c(C)n1C1CC1 | . | -1 | ? | 5%
COc1cc(C)cc(C(=O)O)c1C1=C(O)c2cccc(O)c2C(=O)C1=O | -78* | -10 | ? | -26%
Cn1c2ccccc2c2cc(/C=N/NC(=O)c3ccc(O)cc3O)ccc21 | -62* | 0 | 26% | -6%
Cc1ccccc1NC(=O)c1c(C)[nH]c(=S)c(C#N)c1-c1ccco1 | -63* | -8 | 6% | -8%
O=C(NCc1cccc(CNC(=O)C(=O)NCc2ccco2)c1)C(=O)NCc1ccco1 | -53* | ? | 9% | ?
CC(C)[C@H](N)c1cn([C@@H](CC(N)=O)C(=O)N2CCNCC2)nn1 | -2 | 0 | 0% | -4%
COC(c1ccccc1)(c1ccccc1)[C@H](Oc1nc(C)cc(C)n1)C(=O)O | . | -1 | . | .
SMILES | PI5P4Ka inh | PI4K2A inh | Pin1 inhibitor | PGK inhibitor
O=C(NNc1nc(=O)c2cccnc2s1)c1ccccc1O | -68* | 13 | ? | -2%
O=C(Cn1sc2ccccc2c1=O)Nc1ccc(F)cc1 | -91* | -13 | . | -2%
Cc1cccc(/C=C/c2nc3ccccc3c(=O)[nH]2)c1 | -1 | -1 | -7% | -8%
N#Cc1c(N2CCCC(O)C2)nc(N)c2c(N)nc3c(c12)CC(=O)N3C12CC3CC(CC(C3)C1)C2 (centres undefined) | . | ? | 29% | -1%
COc1ccc([N+](=O)[O-])c(O)c1C(C)=O | -10 | 1 | -5% | -5%
CC1=NN(c2ccccc2)C(=O)C1C=Nc1ccccc1O (centres undefined) | 2 | -5 | -1% | -6%
O=C(Nc1nc2ccccc2[nH]1)c1ccc(F)cc1 | . | -28 | -1% | -4%
N#CC1(c2ccc(F)cc2)CCC(=O)CC1 | . | 2 | . | .
Cc1ccc(Cl)cc1NS(=O)(=O)c1cc2c(cc1F)NC(=O)CC2 | . | . | -7% | .
CCN1C(=O)/C(=C\c2ccc(-c3ccc([N+](=O)[O-])cc3OC)o2)SC1=Nc1cccc(C(=O)O)c1 | -50* | -20 | . | -14%
CCOc1ccccc1N1CCN(c2nc(N)c(C#N)c(CC#N)c2C#N)CC1 | -67* | 3 | ? | i
